In the supplement of paper PMC13380429:
Structures can show the parent of a compound that is named as a salt. Unmarked numbers belong to inactive results.

Test system: Vero E6 infected with SARS-CoV-2
Assay: inhibition of SARS-CoV-2 cytopathic effect; higher = more antiviral protection, active = above 15
Conditions: 48 h

| SMILES | inhibition of SARS-CoV-2 cytopathic effect (1 nM) [%] | inhibition of SARS-CoV-2 cytopathic effect (8.33 nM) [%] | inhibition of SARS-CoV-2 cytopathic effect (100 nM) [%] | inhibition of SARS-CoV-2 cytopathic effect (833.33 nM) [%] | inhibition of SARS-CoV-2 cytopathic effect (10000 nM) |
| --- | --- | --- | --- | --- | --- |
| C[N+](C)(C)CCOP(=O)(O)OC[C@H](O)CO [choline-alfoscerate] | -1.69 | -1.94 | -3.48 | -1.31 | -2.46% |
| NS(=O)(=O)c1cc2c(cc1C(F)(F)F)NC(Cc1ccccc1)NS2(=O)=O (stereo not given) [bendroflumethiazide] | -0.89 | -3.12 | -0.42 | -1.39 | 0.82% |
| Cc1cc(=O)n(-c2ccccc2)n1C [phenazone] | 1.97 | -0.88 | -1.01 | -0.52 | 0.53% |
| C=CCc1cc(OC)c(O)c(C(=O)NCCO)c1 [alibendol] | -1.08 | -1.21 | -0.53 | 1.71 | -2.2% |
| c1coc(-c2nnc3sc(C4CCCCC4)nn23)c1 [cardionogen-1] | -0.83 | -0.13 | 0.69 | -1.37 | -1.68% |
| CCCC[C@]1(CC)CS(=O)(=O)c2cc(CNC(CC(=O)O)CC(=O)O)c(OC)cc2[C@@H](c2ccccc2)N1 | 3.94 | 3.04 | 5.12 | 1.44 | 1.53% |
| CN1CCN(c2ccc3ccccc3n2)CC1 [N-methylquipazine] | 0.97 | -1.57 | 0.41 | -1.31 | -0.19% |
| COc1cc2ncnc(Nc3ccc(Oc4ccccc4)cc3)c2cc1OC [SRC-kinase-inhibitor-I] | 14.1 | 2.88 | 0.56 | -4.38 | -9.32% |
| CCCn1c(=O)[nH]c2nc(-c3ccc(S(=O)(=O)N4CCN(c5ccc(Cl)cc5)CC4)cc3)[nH]c2c1=O | -0.12 | 0.44 | -0.16 | 1.71 | 1.22% |
| CCCCCN(C)CCC(O)(P(=O)(O)O)P(=O)(O)O [ibandronate] | 0.68 | 1.34 | 0.79 | -3.03 | -2.11% |
| O=C(Nc1ccccc1)N1CCN(c2nc(-c3ccccc3)ns2)CC1 | 1.74 | 1.97 | 2.17 | 0.01 | -2.23% |
| C[C@H]1NCc2cc(-c3ccc4c(=O)c(C(=O)O)cn(C5CC5)c4c3OC(F)F)ccc21 [garenoxacin] | -4.16 | -1.9 | 1.67 | 3.28 | 1.04% |
| CN(C)CC/C=C1/c2ccccc2COc2ccc(CC(=O)O)cc21 [Olopatadine hydrochloride (Opatanol)] | 1.34 | 1.55 | 1.65 | 6.26 | 0.26% |
| CCN(CC)CCNC(=O)c1cc(S(C)(=O)=O)ccc1OC [tiapride] | 1.6 | -0.89 | -0.61 | 0.66 | 2.27% |
| COc1cccc(-c2cc(=O)c3ccccc3o2)c1N | 1.12 | -3.81 | -0.32 | -3.58 | -5.22% |
| COc1ccc2c(Oc3ccc(NC(=O)c4c(C)n(CC(C)(C)O)n(-c5ccccc5)c4=O)nc3)ccnc2c1 | 2.46 | 1.91 | -0.28 | -1.35 | -0.65% |
| CC(C)NCC(O)COc1ccc(COCCOC(C)C)cc1 (stereo not given) [bisoprolol] | -5.27 | -2.6 | -2.42 | -3.57 | -3.25% |
| O[C@@](Cc1nc(CC2(C(F)(F)F)CC2)c[nH]1)(c1ccc(-n2cccn2)cc1)C(F)(F)F | 0.23 | -0.02 | 0.57 | -0.43 | -2.55% |
| CN(C)Cc1c(C(=O)NCCOc2ccc(C(=O)NO)cc2)oc2ccccc12 | -1.08 | 3.14 | -1.35 | -15.5 | -26.9% |
| C=C1C(=O)O[C@@H]2[C@H]3O[C@]3(C)CC/C=C(\C)CC[C@@H]12 [parthenolide-(alternate-stereo)] | 0.91 | -1.19 | -2.99 | 2.8 | 23.8% (active) |
| CC1CCc2cc(F)cc3c(=O)c(C(=O)O)cn1c23 (stereo not given) [flumequine] | -0.77 | 0.46 | -0.95 | -0.27 | -0.64% |
| Cc1ccc(C(=O)Nc2ccc(CN3CCN(C)CC3)c(C(F)(F)F)c2)cc1C#Cc1cnc2[nH]ncc2c1 | 1.62 | 6.08 | 4.44 | -8.47 | -20.9% |
| CCCCC1=NC2(CCCC2)C(=O)N1Cc1ccc(-c2ccccc2-c2nnn[nH]2)cc1 [irbesartan] | -1.49 | -0.93 | 0.89 | 1.9 | 0.85% |
| Cc1ccccc1C(C(=O)NC1CCCCC1)N(C(=O)Cn1ccnc1C)c1cccc(F)c1 (stereo not given) | -0.81 | -1.8 | 0.77 | 1.79 | -0.96% |
| CC(C)C[C@@H]1NC(=O)[C@@H](C(C)C)NC(=O)[C@@H]2CCCN2C(=O)[C@@H](CC(=O)O)NC(=O)[C@@H](Cc2c[nH]c3ccccc23)NC1=O | -2.63 | 1.4 | -0.29 | -0.26 | -0.15% |
